The text below walks through data of PMC7862700, “An all-to-all approach to the identification of sequence-specific readers for epigenetic DNA modifications on cytosine”.

Holding throughout (assay): DAPPL (digital affinity profiling via proximity ligation, sequencing); 10 mM Tris-HCl pH 7.5, 50 mM NaCl, 1 mM DTT, 4% glycerol, room temperature, 30 min; GST-TFs on glutathione beads, 16-mer random dsDNA library, 0.1% formaldehyde crosslink after washing; high values mean tight binding
Conditions in all cases: protein: recombinant; tags: N-terminal GST; dsDNA, one strand shown

Assay [1] has as its target T1, ERF (Homo sapiens, UniProt P50548 1-548).
T1 sequence: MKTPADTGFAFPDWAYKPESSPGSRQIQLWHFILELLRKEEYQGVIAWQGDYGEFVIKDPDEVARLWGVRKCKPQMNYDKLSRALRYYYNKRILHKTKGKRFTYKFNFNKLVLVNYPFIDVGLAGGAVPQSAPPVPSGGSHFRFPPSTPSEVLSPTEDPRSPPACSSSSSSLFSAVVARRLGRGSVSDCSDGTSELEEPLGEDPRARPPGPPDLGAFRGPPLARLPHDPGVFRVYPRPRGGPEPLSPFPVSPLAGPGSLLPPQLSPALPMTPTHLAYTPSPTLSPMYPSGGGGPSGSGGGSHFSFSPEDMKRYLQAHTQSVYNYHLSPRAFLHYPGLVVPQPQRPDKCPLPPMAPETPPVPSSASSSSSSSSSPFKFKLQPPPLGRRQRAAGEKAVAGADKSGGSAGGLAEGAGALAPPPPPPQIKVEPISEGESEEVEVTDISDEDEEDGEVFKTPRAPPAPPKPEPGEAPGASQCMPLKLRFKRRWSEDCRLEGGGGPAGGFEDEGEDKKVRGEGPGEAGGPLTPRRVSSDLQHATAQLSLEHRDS
A digest of the protocol:
(§1)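 Pools were built from human transcription factors expressed in yeast as GST fusions, captured on glutathione beads and DNA-barcoded, along with a tag-only sample. Incubation with 200 nmole of a 16-mer random double-stranded DNA library lasted 30 min at room temperature in Tris/NaCl/DTT/glycerol buffer, and was followed by washing, 0.1% formaldehyde crosslinking, proximity ligation, PCR amplification and Illumina NextSeq500 sequencing. Binding signal is the quotient of each hexamer's read frequency for a factor and its frequency for the tag-only sample.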

In assay [2] the target is T2, ETV3L (Homo sapiens, UniProt Q6ZN32 1-361).
T2 sequence: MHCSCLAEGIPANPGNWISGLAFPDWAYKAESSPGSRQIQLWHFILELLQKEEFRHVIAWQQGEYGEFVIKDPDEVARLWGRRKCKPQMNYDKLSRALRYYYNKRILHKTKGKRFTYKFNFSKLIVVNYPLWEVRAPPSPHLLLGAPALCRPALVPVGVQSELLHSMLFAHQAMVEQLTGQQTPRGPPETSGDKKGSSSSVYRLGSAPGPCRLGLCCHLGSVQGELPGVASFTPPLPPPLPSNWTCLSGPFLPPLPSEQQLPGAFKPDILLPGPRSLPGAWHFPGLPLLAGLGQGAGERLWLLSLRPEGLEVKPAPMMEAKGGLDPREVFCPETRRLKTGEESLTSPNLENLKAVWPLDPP
The method in brief: as §1

The target of assay [3] is T3, ETS2 (Homo sapiens, UniProt P15036 1-469).
T3 sequence: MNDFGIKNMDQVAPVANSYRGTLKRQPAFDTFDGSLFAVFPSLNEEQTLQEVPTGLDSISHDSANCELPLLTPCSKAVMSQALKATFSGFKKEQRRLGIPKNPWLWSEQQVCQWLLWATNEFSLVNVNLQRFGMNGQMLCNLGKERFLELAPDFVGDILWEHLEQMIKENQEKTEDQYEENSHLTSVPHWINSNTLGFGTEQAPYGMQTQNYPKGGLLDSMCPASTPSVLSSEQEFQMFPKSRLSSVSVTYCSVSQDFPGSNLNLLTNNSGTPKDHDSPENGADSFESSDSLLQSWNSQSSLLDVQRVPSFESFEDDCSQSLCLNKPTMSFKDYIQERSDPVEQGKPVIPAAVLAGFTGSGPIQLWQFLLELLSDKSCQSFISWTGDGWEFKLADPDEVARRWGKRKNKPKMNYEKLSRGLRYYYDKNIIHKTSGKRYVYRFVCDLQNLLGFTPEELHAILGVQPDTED
The method in brief: as §1

Assay [4] has as its target T4, SPDEF (Homo sapiens, UniProt O95238 1-335).
T4 sequence: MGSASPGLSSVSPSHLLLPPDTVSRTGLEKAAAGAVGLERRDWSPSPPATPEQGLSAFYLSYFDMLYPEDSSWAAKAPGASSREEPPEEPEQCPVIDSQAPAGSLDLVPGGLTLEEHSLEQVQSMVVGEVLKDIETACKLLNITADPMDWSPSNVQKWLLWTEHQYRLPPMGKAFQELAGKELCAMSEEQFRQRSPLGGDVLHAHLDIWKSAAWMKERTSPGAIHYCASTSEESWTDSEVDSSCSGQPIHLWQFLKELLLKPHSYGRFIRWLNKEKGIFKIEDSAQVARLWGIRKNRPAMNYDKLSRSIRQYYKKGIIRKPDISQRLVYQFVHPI
A digest of the protocol:
as §1

For assay [5], the target named is T5, ETV7 (Homo sapiens, UniProt Q9Y603 1-341).
T5 sequence: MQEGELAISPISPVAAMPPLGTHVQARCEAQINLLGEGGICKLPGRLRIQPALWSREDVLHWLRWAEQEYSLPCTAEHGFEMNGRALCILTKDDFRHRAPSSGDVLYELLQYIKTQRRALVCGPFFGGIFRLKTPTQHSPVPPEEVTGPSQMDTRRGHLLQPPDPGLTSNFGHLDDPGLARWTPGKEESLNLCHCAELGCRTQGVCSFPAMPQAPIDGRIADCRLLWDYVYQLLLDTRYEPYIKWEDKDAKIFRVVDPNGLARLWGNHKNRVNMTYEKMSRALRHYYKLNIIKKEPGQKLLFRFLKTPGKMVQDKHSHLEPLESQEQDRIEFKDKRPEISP
The method in brief:
as §1

For assay [6], the target named is T6, ELF5 (Homo sapiens, UniProt Q9UKW6-2 1-255).
T6 sequence: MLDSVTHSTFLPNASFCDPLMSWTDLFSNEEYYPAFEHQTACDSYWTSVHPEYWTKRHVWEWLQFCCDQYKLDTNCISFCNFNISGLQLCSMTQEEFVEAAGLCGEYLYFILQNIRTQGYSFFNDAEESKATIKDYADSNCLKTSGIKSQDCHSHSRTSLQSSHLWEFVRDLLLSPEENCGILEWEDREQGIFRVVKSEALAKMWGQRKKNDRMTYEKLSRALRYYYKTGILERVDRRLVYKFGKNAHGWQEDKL
The method in brief:
as §1

In assay [7] the target is T7, ETV3 (Homo sapiens, UniProt P41162-2 1-143).
T7 sequence: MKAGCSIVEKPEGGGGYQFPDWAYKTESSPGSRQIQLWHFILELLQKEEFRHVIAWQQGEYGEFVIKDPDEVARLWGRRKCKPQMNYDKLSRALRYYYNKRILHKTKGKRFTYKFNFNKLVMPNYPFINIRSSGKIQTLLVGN
The method in brief:
as §1

Assay [8] deals with ETV6 (Homo sapiens, UniProt P41212 1-452). A digest of the protocol: as §1
ETV6, sequence (P41212 whole entry): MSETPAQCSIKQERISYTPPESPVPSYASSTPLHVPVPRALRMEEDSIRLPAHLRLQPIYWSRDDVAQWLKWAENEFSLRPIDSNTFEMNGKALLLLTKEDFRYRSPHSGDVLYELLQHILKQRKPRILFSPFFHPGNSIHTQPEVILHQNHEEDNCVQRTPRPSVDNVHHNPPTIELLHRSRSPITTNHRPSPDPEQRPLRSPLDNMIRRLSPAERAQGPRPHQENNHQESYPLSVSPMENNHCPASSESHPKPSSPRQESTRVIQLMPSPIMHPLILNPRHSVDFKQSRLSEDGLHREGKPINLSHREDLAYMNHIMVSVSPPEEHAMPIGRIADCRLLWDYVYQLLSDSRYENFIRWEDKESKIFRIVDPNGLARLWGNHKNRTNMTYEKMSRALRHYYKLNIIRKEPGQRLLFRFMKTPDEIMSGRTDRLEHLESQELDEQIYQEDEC

For GCCACT, the binding signal in assay [1] was 1.16 fold enrichment (6-mer frequency, TF over GST control); in assay [2], 1.07 fold enrichment (6-mer frequency, TF over GST control); in assay [3] it was 1.19 fold enrichment (6-mer frequency, TF over GST control); in assay [4] it was 1.15 fold enrichment (6-mer frequency, TF over GST control); in assay [5], 1.12 fold enrichment (6-mer frequency, TF over GST control); in assay [6], 1.16 fold enrichment (6-mer frequency, TF over GST control). Further, the binding signal in assay [7] was 1.16 fold enrichment (6-mer frequency, TF over GST control); in assay [8], 1.21 fold enrichment (6-mer frequency, TF over GST control).
Regarding TATCTA, the binding signal in assay [1] was 1.27 fold enrichment (6-mer frequency, TF over GST control); in assay [2], 1.18 fold enrichment (6-mer frequency, TF over GST control); in assay [3] it was 1.26 fold enrichment (6-mer frequency, TF over GST control); in assay [4] it was 1.23 fold enrichment (6-mer frequency, TF over GST control); in assay [5] it was 1.26 fold enrichment (6-mer frequency, TF over GST control); in assay [6] it was 1.18 fold enrichment (6-mer frequency, TF over GST control). Besides, the binding signal in assay [7] was 1.29 fold enrichment (6-mer frequency, TF over GST control); in assay [8], 1.28 fold enrichment (6-mer frequency, TF over GST control).
With TTGCGC, the binding signal is 1.28 fold enrichment (6-mer frequency, TF over GST control) in assay [1]; 1.13 fold enrichment (6-mer frequency, TF over GST control) in assay [2]; 1.16 fold enrichment (6-mer frequency, TF over GST control) in assay [3]; 1.06 fold enrichment (6-mer frequency, TF over GST control) in assay [4]; 1.12 fold enrichment (6-mer frequency, TF over GST control) in assay [5]; 1.03 fold enrichment (6-mer frequency, TF over GST control) in assay [6]. The binding signal was 1.07 fold enrichment (6-mer frequency, TF over GST control) in assay [7] and 1.06 fold enrichment (6-mer frequency, TF over GST control) in assay [8].
For the sequence TCCCGA, the binding signal was 1.34 fold enrichment (6-mer frequency, TF over GST control) in assay [1]; 1.21 fold enrichment (6-mer frequency, TF over GST control) in assay [2]; 1.29 fold enrichment (6-mer frequency, TF over GST control) in assay [3]; 1.37 fold enrichment (6-mer frequency, TF over GST control) in assay [4]; 1.35 fold enrichment (6-mer frequency, TF over GST control) in assay [5]; 1.52 fold enrichment (6-mer frequency, TF over GST control) in assay [6]. Moreover, the binding signal was 1.26 fold enrichment (6-mer frequency, TF over GST control) in assay [7] and 1.22 fold enrichment (6-mer frequency, TF over GST control) in assay [8].
For ATTCCA, the binding signal was 1.14 fold enrichment (6-mer frequency, TF over GST control) in assay [1]; 1.31 fold enrichment (6-mer frequency, TF over GST control) in assay [2]; 1.15 fold enrichment (6-mer frequency, TF over GST control) in assay [3]; 1.11 fold enrichment (6-mer frequency, TF over GST control) in assay [4]; 1.1 fold enrichment (6-mer frequency, TF over GST control) in assay [5]; 1.15 fold enrichment (6-mer frequency, TF over GST control) in assay [6]. The binding signal in assay [7] is 1.15 fold enrichment (6-mer frequency, TF over GST control); in assay [8], 1.19 fold enrichment (6-mer frequency, TF over GST control).
Consider TTGCAA, for which the binding signal is 1.15 fold enrichment (6-mer frequency, TF over GST control) in assay [1]; 1.19 fold enrichment (6-mer frequency, TF over GST control) in assay [2]; 1.1 fold enrichment (6-mer frequency, TF over GST control) in assay [3]; 1.25 fold enrichment (6-mer frequency, TF over GST control) in assay [4]; 1.19 fold enrichment (6-mer frequency, TF over GST control) in assay [5]; 1.12 fold enrichment (6-mer frequency, TF over GST control) in assay [6]. Further, the binding signal in assay [7] was 1.18 fold enrichment (6-mer frequency, TF over GST control); in assay [8], 1.16 fold enrichment (6-mer frequency, TF over GST control).
As to CGTATG, the binding signal was 1.02 fold enrichment (6-mer frequency, TF over GST control) in assay [1]; 1.07 fold enrichment (6-mer frequency, TF over GST control) in assay [2]; 1.11 fold enrichment (6-mer frequency, TF over GST control) in assay [3]; 1.05 fold enrichment (6-mer frequency, TF over GST control) in assay [4]; 1.03 fold enrichment (6-mer frequency, TF over GST control) in assay [5]; 1.04 fold enrichment (6-mer frequency, TF over GST control) in assay [6]. For the same sequence, the binding signal in assay [7] is 1.13 fold enrichment (6-mer frequency, TF over GST control); in assay [8] it was 1.02 fold enrichment (6-mer frequency, TF over GST control).
